The results in this text go back to PubChem BioAssay (NCI).

Holding throughout (assay): NCI-60 one-dose screen, 48 h (100 = growth as untreated, 0 = no growth, -100 = all killed)
Holding throughout (settings): 10 µM unless noted

The subject of test [1] is NCI-H23 lung.
The test system of test [2] is NCI-H226 lung.
The subject of test [3] is NCI-H322M lung.
The test system of test [4] is HOP-62 NSCLC.
Test [5] relates to NCI-H460 lung.
In test [6] the test system is HOP-92 NSCLC.
In test [7] the test system is NCI-H522 lung.
Test [8] concerns A549/ATCC NSCLC.
The subject of test [9] is 786-0 renal.
Test [10] relates to COLO 205 colon.
For test [11], the system named is DU-145 prostate.
Test [12] concerns K-562 leukemia.
Test [13] relates to MALME-3M melanoma.
The test system of test [14] is MDA-MB-231 breast.
The test system of test [15] is RXF 393 renal.
Test [16] deals with SF-268 CNS.
The subject of test [17] is SF-295 CNS.
For test [18], the system named is SF-539 CNS.
Test [19] deals with UACC-257 melanoma.
Test [20] deals with M14 melanoma.

About 83,000 compounds went through this panel and 20% of them were active in at least one assay; those are over-represented in the sample as a whole.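 Testing used 96-well plates and a 48-hour single-concentration exposure. Example: -40 means 40% of the starting cells died.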 A number with no mark means an inactive call. The source made the active and inactive calls. How the source made its calls: active means growth percent below 10; inactive means the rest.

Consider `CCn1ccnc1C(=O)/C=C/c1ccc(CC(=O)Nc2ccc(F)cc2)cc1`, for which the growth in test [1] was 29.2%; in [2], 87.4%; in test [3], 35.4%; in test [4] it was 8.48% (active); in [5], 5.47% (active); in test [6] it was 62.8%. The growth in [7] was 18.2%; in test [8], 32.9%; in test [9], 24.6%; in test [10] it was 33.4%; in [11], -24.8% (active); in [12], 7.76% (active). Moreover, the growth in [13] was 92.4%; in test [14], 25.9%; in [15], 26%; in [16], 5% (active); in test [17] it was 22.2%; in test [18], 1.75% (active). Further, the figures for the growth in test [19] and in [20] were 83.5% and 75.5%, respectively.

In the case of `CC[C@H](CC[C@@H](C)[C@H]1CC[C@H]2[C@@H]3CC=C4C[C@@H](OCCc5nn[nH]n5)CC[C@]4(C)[C@H]3CC[C@]12C)C(C)C`, the growth in test [1] is 97.7%; in test [2], 110%; in test [3] it was 101%; in test [4], 98.4%; in test [5], 109%; in [6], 147%. Besides, the growth is 82.9% in [7]; 93.7% in [8]; 101% in test [9]; 118% in test [10]; 101% in [11]; 92.4% in test [12]. The growth in [13] was 108%; in test [14], 117%; in test [15], 129%; in test [16], 100%; in [17], 98.1%; in test [18], 103%. Besides, the growth in test [19] is 103%; in test [20], 108%.

Turning to `COc1cc(C(=O)c2cnc(-c3ccc4cc[nH]c4c3)[nH]2)cc(OC)c1OC`, the growth was 22.9% in test [1]; 26.2% in test [2]; 36.3% in [3]; 12.7% in test [4]; -9.07% (active) in [5]; -2.58% (active) in test [6]. The growth was -17.4% (active) in test [7]; 8.91% (active) in test [8]; -8.83% (active) in test [9]; -55.3% (active) in test [10]; -1.47% (active) in test [11]; 8.98% (active) in [12]. The growth is 48.9% in test [13]; -48% (active) in [14]; 34.4% in test [15]; 10% in test [16]; 5.4% (active) in test [17]; -5.7% (active) in test [18]. For the same compound, the growth in test [19] is 62.3%; in test [20], 4.97% (active).

In the case of `CCCCCCc1nc2nc(Cl)c(Cl)nc2[nH]1`, the growth in test [1] was 34.8%; in [2], 63.2%; in test [3], 96%; in test [4] it was 88.1%; in [5], 52.7%; in test [6] it was -13.8% (active). Also, the growth in [7] was 32.6%; in test [8], 53.2%; in test [9], 65.8%; in [10], 102%; in test [11], 72.5%; in test [12], 39%. Also, the growth in test [13] is 46.6%; in [14], 89.4%; in test [15], 90.4%; in test [16], 83.3%; in test [17], 58%; in test [18], 65.3%. Also, the growth was 54.9% in [19] and 89.6% in [20].

Consider `O=C1/C(=C\c2cn(Cc3ccccc3)c3ccc(Br)cc23)c2ccccc2N1c1c(Cl)cccc1Cl`, for which the growth in test [1] was 96.9%; in test [2] it was 91.6%; in test [3], 96.8%; in [4], 98.5%; in [5] it was 107%; in test [6] it was 57.1%. In addition, the growth in test [7] was 80.7%; in [8], 90.5%; in test [9] it was 99.2%; in [10], 108%; in test [11], 127%; in test [12] it was 109%. Further, the growth was 109% in [13]; 98% in test [14]; 101% in [15]; 113% in test [16]; 98.5% in test [17]; 103% in test [18]. The growth in test [19] is 102%; in test [20] it was 105%.

As to `O=C(Nc1ccc(Nc2ncccn2)cc1)NC1C=c2ccccc2=CC1` (stereo not given), the growth in test [1] is 104%; in test [2], 96.7%; in test [3], 111%; in [4] it was 113%; in [5], 104%; in [6] it was 110%. The growth in test [7] was 99.3%; in [8] it was 93.1%; in test [9] it was 104%; in test [10] it was 123%; in [11], 109%; in test [12] it was 89.1%. Further, the growth in test [13] is 114%; in test [14], 91.3%; in [15], 89.9%; in [16], 98.5%; in test [17], 100%; in test [18], 100%. Moreover, the growth in test [19] is 94.9%; in [20] it was 111%.

In the case of `[2H]C1([2H])NC([2H])([2H])C([2H])([2H])N(c2ccc(Nc3ncc4cc(C(=O)N(C)C)n(C5CCCC5)c4n3)nc2)C1([2H])[2H]`, the growth is 69.9% in test [1]; 71.2% in [2]; 78.7% in [3]; 60.3% in test [4]; 62.7% in [5]; 76.1% in [6]. Further, the growth in test [7] is 82.7%; in test [8], 51.5%; in [9] it was 61.1%; in [10] it was 38.3%; in test [11] it was 99.7%; in test [12], 64.6%. Also, the growth in test [13] is 58.4%; in test [14] it was 64.9%; in [15], 82.4%; in test [16], 77.4%; in test [17], 72.7%; in [18] it was 86.5%. In addition, the growth is 61.1% in [19] and 75.2% in [20].

Take `CCOc1cc(CNc2ccc(N3CCOCC3)c(C(=O)O)c2)ccc1OC`: the growth in [1] is 100%; in test [2], 93.4%; in test [3], 94.8%; in test [4] it was 103%; in test [5] it was 102%; in [6] it was 110%. Further, the growth in test [7] is 99.3%; in test [8] it was 93%; in test [9], 112%; in test [10], 104%; in test [11], 101%; in test [12], 101%. Besides, the growth in test [13] was 105%; in [14], 92.3%; in test [15] it was 99.3%; in test [16], 97.8%; in test [17], 104%; in test [18], 104%. Moreover, the growth was 93.9% in test [19] and 96.5% in test [20].

For `Cn1/c(=N/NC(N)=S)ccc2ccccc21`, the growth in test [1] is 94.9%; in test [2], 88.9%; in test [3], 82.4%; in test [4], 98.6%; in [5], 108%; in test [6] it was 109%. The growth in test [7] was 88.9%; in test [8] it was 97.7%; in [9], 104%; in test [10] it was 114%; in test [11], 103%; in [12], 46.4%. In addition, the growth in test [13] was 90.8%; in test [14] it was 87.7%; in test [15] it was 102%; in test [16], 91.8%; in [17], 89.5%; in [18], 97.8%. In addition, the growth in test [19] was 70%; in [20], 86.4%.

With `COc1ccc(C(=O)c2cc(C)c(OC)c(C)c2)c(OC)c1N(C(=O)C(Cl)Cl)C(=O)C(Cl)Cl`, the growth was 21.9% in test [1]; 15.9% in test [2]; 41.5% in test [3]; 17.7% in [4]; 2% (active) in test [5]; 2.49% (active) in test [6]. Also, the growth in [7] is 11%; in [8], 13.6%; in [9], 14.1%; in [10] it was -34.6% (active); in test [11] it was 1.52% (active); in test [12], 8.2% (active). The growth in test [13] is 58.2%; in test [14], 13.2%; in test [15] it was 41.2%; in test [16], 30.6%; in test [17], 7.31% (active); in test [18] it was -16% (active). The growth was 48.3% in test [19] and -14.8% (active) in [20].

With `O=S(=O)(c1ccc(N/N=C\c2ccccc2)cc1)c1ccc(N/N=C/c2ccccc2)cc1`, the growth is 43.6% in test [1]; 83.3% in [2]; 80% in test [3]; 46.6% in [4]; 40.4% in test [5]; 8.56% (active) in test [6]. Further, the growth in test [7] is 60%; in test [8], 60%; in [9], 83.4%; in test [10] it was 88.9%; in test [11] it was 69%; in test [12] it was 79.9%. Further, the growth in test [13] is 55.4%; in [14], 49.4%; in test [15], 72.8%; in [16], 75.1%; in [17] it was 58.2%; in test [18] it was 65.9%. Moreover, the growth in test [19] was 80.5%; in test [20], 76.7%.

For `CC(c1ccccc1)n1ccnc1CO` (stereo not given), the growth is 96.5% in [1]; 100% in test [2]; 101% in test [3]; 105% in test [4]; 104% in test [5]; 66.5% in [6]. Moreover, the growth was 98.8% in test [7]; 109% in [8]; 105% in test [9]; 106% in test [10]; 113% in test [11]; 105% in test [12]. The growth in [13] is 85.5%; in [14], 104%; in [15] it was 101%; in test [16], 107%; in [17] it was 96.1%; in [18], 106%. For the same compound, the growth in [19] is 106%; in test [20] it was 109%.

Take `COc1ccc(C(=O)/C=C/c2ccc(OCc3ccccc3)c(OC)c2)cc1OC`: the growth in [1] was 59.8%; in test [2] it was 75.8%; in [3] it was 43.2%; in test [4], 31.4%; in test [5], 47%; in [6] it was 11.5%. Moreover, the growth in [7] is 28.9%; in test [8], 13.6%; in test [9], 87.9%; in test [10], 74.6%; in [11], 36.7%; in [12], 20.7%. Also, the growth in [13] is 56.4%; in [14] it was 55.3%; in test [15] it was 75.1%; in [16] it was 43.8%; in [17], 57.1%; in test [18], 83.3%. Besides, the figures for the growth in test [19] and in [20] were 63.2% and 83.1%, respectively.

As to `CC(C)C1C2=C(NCCN1C(=O)Cc1ccccc1)C(C)(C)N(Cc1ccccc1)C2=O` (stereo not given), the growth in test [1] was 97.4%; in test [2], 104%; in [3] it was 99.2%; in [4] it was 91.9%; in test [5], 104%; in test [6], 93.6%. The growth is 93.6% in test [7]; 100% in test [8]; 97.3% in [9]; 100% in [10]; 104% in [11]; 96.5% in test [12]. The growth in test [13] is 98.3%; in test [14], 98.2%; in test [15], 98.3%; in test [16] it was 102%; in test [17], 99.5%; in test [18] it was 107%. Moreover, the growth in [19] is 96.7%; in [20] it was 103%.
